Shown are actives, neighbours in structure and some others; about 3.4% of the full set was active somewhere.
TEAD-YAP inh – TEAD-YAP interaction inhibition | hit rate 1.4% among 640,000 | AID 1259422 | HEK-TIYL cells, TEAD-Gal4/YAP UAS-luciferase luminescence | inhibition, % at 9.12 µM; in the data active means inhibition above about 32%;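 further: 0% = median of test compound wells and 100% = reference inhibitor wells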
MITF inh – inhibitors of human MITF | inhibition, % at 2.6 µM | AlphaScreen MITF homodimerization, bead proximity signal | hit rate 0.91% among 650,000 | O75030 | AID 1259374; in the data active means inhibition above about 50%;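 further: 0% = vehicle wells with protein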
FBW7 activator – activators of human E3 ligase FBW7. Q969H0. AlphaScreen FBW7–phospho-cyclin E peptide binding, activator screen. normalized activity (activation), % at 26.1 µM. hit rate 0.13% among 650,000. AID 1259310; in the data active means normalized activity above about 1.9%;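 further: purified mutant Fbw7 with reduced substrate affinity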
GPR151 ag – activators of human GPR151; Q8TDV0; PathHunter beta-arrestin GPR151 cells, luminescence; activation, % at 11.2 µM; hit rate 1% among 650,000; AID 1508602; in the data active means activation above about 4.9%;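 further: 0% = median of compound wells and 100% = cells with positive control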
An asterisk follows results filed as active.

For CCn1c(CN2CCN(c3ccccc3)CC2)nc2c1c(=O)n(C)c(=O)n2C the results were TEAD-YAP inh 46*, MITF inh 0, FBW7 activator 0 and GPR151 ag 2.
NC(=O)c1c(NC(=O)c2cc3ccccc3o2)sc2c1CCCC2 was read as TEAD-YAP inh 46*, MITF inh -14, FBW7 activator 0 and GPR151 ag -5.
For CC(=O)Nc1cccc(NC(=O)c2cn(-c3ccc(F)cc3F)c(=O)c3ccccc23)c1 the results were TEAD-YAP inh 8, MITF inh -2, FBW7 activator 0 and GPR151 ag 0.
c1ccc(C2CCC(=NNc3nc4ccccc4[nH]3)CC2)cc1 (stereo not drawn) was read as TEAD-YAP inh 33*, MITF inh 6, FBW7 activator 0 and GPR151 ag -1.
`COc1ccc(N=CC2=C(O)c3ccccc3C2=O)c(OC)c1` gave TEAD-YAP inh 69*, MITF inh 3, FBW7 activator 0 and GPR151 ag 1.
`Fc1cccc(Oc2ncnc3c2cnn3-c2cccc(Cl)c2)c1` gave TEAD-YAP inh -3, MITF inh -8, FBW7 activator 0 and GPR151 ag -1.
Screening COc1ccc(-c2nc(Nc3cc(OC)c(OC)c(OC)c3)nc(OC)n2)cc1 returned TEAD-YAP inh 45*, MITF inh -2, FBW7 activator 0 and GPR151 ag -1.
CC(C)(C)NC(=O)CSc1nnc(-c2cccs2)n1Cc1ccccc1 was read as TEAD-YAP inh -1, MITF inh 10, FBW7 activator 0 and GPR151 ag -1.
`CCOc1ccccc1OCC(=O)N/N=C/c1ccc(O)cc1` gave TEAD-YAP inh 57*, MITF inh 8, FBW7 activator 0 and GPR151 ag 0.
For Cc1cc(C)c(CSc2nnnn2-c2ccc(C(N)=O)cc2)c(C)c1 the results were TEAD-YAP inh 61*, MITF inh 19, FBW7 activator 0 and GPR151 ag -2.
Cc1cccn2c(=O)c3c(nc12)CCN(C(=O)Nc1cccc(F)c1)C3 was read as TEAD-YAP inh -2, MITF inh 7, FBW7 activator 0 and GPR151 ag 0.
For CCCNC(=O)c1cc(-c2ccccn2)nc2ccccc12 the results were TEAD-YAP inh 9, MITF inh 9, FBW7 activator 0 and GPR151 ag 0.
Cc1cnc(Nc2nc3ccccc3n2C)nc1Nc1ccc(N2CCOCC2)cc1 was read as TEAD-YAP inh -28, MITF inh 18, FBW7 activator 0 and GPR151 ag -1.
Screening O=C1OCc2ccc(NC(=O)c3cccc4ccccc34)cc21 returned TEAD-YAP inh -11, MITF inh -1, FBW7 activator 0 and GPR151 ag 1.
CNC(=O)c1ccccc1Nc1cc(NCc2ccccc2)ncc1C(F)(F)F was read as TEAD-YAP inh 22, MITF inh 18, FBW7 activator 0 and GPR151 ag 1.
`Cn1c(=O)c2c(nc(-n3ccnc3)n2Cc2ccc(Cl)cc2Cl)n(C)c1=O` gave TEAD-YAP inh -17, MITF inh 4, FBW7 activator 1.9* and GPR151 ag 1.
For CC(=O)Nc1ncc2c(n1)CC(C)(C)CC2=O the results were TEAD-YAP inh -1, MITF inh 9, FBW7 activator 0 and GPR151 ag 1.
For NC(=O)C1CCN(C(=S)NC(=O)c2ccc(Cl)cc2)CC1 the results were TEAD-YAP inh -6, MITF inh 7, FBW7 activator 2.3* and GPR151 ag 0.
For O=C(Nc1ccc(Oc2ccccc2)cc1)c1ccc(F)c(S(=O)(=O)N2CCN(C3CCCCC3)CC2)c1 the results were TEAD-YAP inh 42*, MITF inh -2, FBW7 activator 0 and GPR151 ag 2.
Screening Cc1nc2sccn2c1-c1csc(Nc2ccc(N(C)C)cc2)n1 returned TEAD-YAP inh 55*, MITF inh 10, FBW7 activator 0 and GPR151 ag 1.
For N=c1oc2ccc([N+](=O)[O-])cc2cc1C(=O)NCc1ccccc1 the results were TEAD-YAP inh 7, MITF inh 5, FBW7 activator 0 and GPR151 ag 1.
`CCN(Cc1ccccc1)C(=O)C(Cc1ccccc1)NS(=O)(=O)c1cccs1` (stereo not drawn) gave TEAD-YAP inh 20, MITF inh 11, FBW7 activator 0 and GPR151 ag 3.
Screening Cc1nc2c3ccccc3nc(SCC(=O)Nc3cc(C)[nH]n3)n2n1 returned TEAD-YAP inh 56*, MITF inh 7, FBW7 activator 0 and GPR151 ag 1.
O=C(O)CCC(=O)Nc1cccc(-c2nc3cc4ccccc4cc3[nH]2)c1 was read as TEAD-YAP inh 34*, MITF inh -30, FBW7 activator 0 and GPR151 ag -6.
Screening N#CC1=C(N)C(C#N)(C#N)C(c2ccccc2)C2CCCC=C12 (stereo not drawn) returned TEAD-YAP inh 7, MITF inh 10, FBW7 activator 1.9* and GPR151 ag 2.
For O=C(Nc1nccs1)c1ccc(OCc2ccc3ccccc3n2)cc1 the results were TEAD-YAP inh -21, MITF inh -4, FBW7 activator 5.6* and GPR151 ag 0.
CC(C)c1cc(C(=O)NCCc2ccccc2)nn1-c1nc2ccccc2s1 was read as TEAD-YAP inh 44*, MITF inh 2, FBW7 activator 0 and GPR151 ag 0.
Screening CCCCCCOc1ccc(/C=C(\C#N)C(=O)NCC2CCCO2)cc1OC (stereo not drawn) returned TEAD-YAP inh -2, MITF inh 9, FBW7 activator 2.0* and GPR151 ag -1.
O=C(Cc1ccccc1F)Nc1ccc2c(c1)CN(C(=O)c1csnn1)CC2 was read as TEAD-YAP inh -10, MITF inh -10, FBW7 activator 0 and GPR151 ag -2.
CC(=O)OCCNc1cc(N2CCCCC2)c2noc3c2c1C(=O)c1ccccc1-3 was read as TEAD-YAP inh 20, MITF inh 57*, FBW7 activator -1 and GPR151 ag 1.
For CN(C)c1ccc(/C=C/c2cc(C(C)(C)C)nc(C(C)(C)C)c2)cc1 the results were TEAD-YAP inh 3, MITF inh -11, FBW7 activator 0 and GPR151 ag 0.
Screening CCS(=O)(=O)N1CCN(Cc2ccc(OC)c(Br)c2)CC1 returned TEAD-YAP inh 7, MITF inh 44, FBW7 activator 0 and GPR151 ag 1.
For COc1ccc(CCNc2nc(NCc3cccnc3)ncc2C)cc1 the results were TEAD-YAP inh 40*, MITF inh 2, FBW7 activator 0 and GPR151 ag 1.
Cc1ccccc1N(C)S(=O)(=O)c1nnc(NC(=O)c2ccccc2F)s1 was read as TEAD-YAP inh -1, MITF inh 10, FBW7 activator 0 and GPR151 ag 1.
CCOC(=O)c1c(C)[nH]c(C(=O)C(C)Nc2ccc(OC)c(OC)c2)c1C (stereo not drawn) was read as TEAD-YAP inh 43*, MITF inh 42, FBW7 activator 0 and GPR151 ag -2.
For O=S(=O)(c1ccc(NC(=S)N/N=C/c2ccc(O)c(O)c2)cc1)N1CCOCC1 the results were TEAD-YAP inh 10, MITF inh -15, FBW7 activator 0 and GPR151 ag 0.

High-throughput results: PubChem BioAssay, The Scripps Research Institute Molecular Screening Center
